Measurements taken from ChEMBL document CHEMBL1857833, “Screening and optimization of specific chemical series against human African Trypanosomiasis (HAT)”.
Out of some 4,400 compounds screened, about 390 (8.9%) showed an effect of 50% or more. The sample holds strong results, similar compounds and a random draw of the others, so the mix is not that of the screen.

The compounds below were run on Trypanosoma brucei (assay: DNDI: Inhibition of Human African Trypanosomiasis, SBRI 427, in vitro at 2 ug.mL-1).
Format: functional

Structure (SMILES)	% inhibition [%]
CC(C)COc1ncccc1/C(=N/O)NCc1ccco1	3
CCOc1ccccc1CN/C(=N\O)c1ccc(C)nc1OCc1ccccc1F	8
O/N=C(\NCCN1CCOCC1)c1cccnc1Oc1ccc2c(c1)CCCC2	8
Cc1ccc(Oc2cc(/C(=N/O)N3CCN(c4ccc(F)cc4)CC3)ccn2)c2c1CCC2	31
Brc1ccc(-c2nc(CNCc3ccccn3)co2)cc1	-9
C=CCc1ccc(Oc2nc(C)ccc2/C(=N/O)N2CCN(CC=C)CC2)c(OC)c1	68
C=CCN(CC=C)Cc1coc(-c2cccs2)n1	-3
O/N=C(/c1cccnc1Oc1ccc(Cl)cc1)N1CCC2CCCCC2C1 (stereo not given)	-20
Cc1ccc(-c2nc(CN3CC[C@@H]4CCCC[C@@H]4C3)co2)cc1	-5
O/N=C(\NC1CCCC1)c1cccnc1Oc1ccc2c(c1)CCCC2	1
COc1ccc(Oc2ncccc2/C(=N/O)NCC2CCCO2)cc1 (stereo not given)	-15
CC(C)COc1ncccc1/C(=N/O)N(C)Cc1cccnc1	-1
COc1cc(-c2nc(CN3CCC(Cc4ccccc4)CC3)co2)cc(OC)c1OC	6
CCOc1ccccc1-c1nc(CN(CCOC)C(C)C)co1	1
C=CCN(Cc1coc(-c2ccc(C)cc2)n1)C1CCCC1	16
CCN(Cc1ccccc1)Cc1coc(-c2ccc(OC)cc2)n1	-11
CCCN(Cc1coc(-c2cccc(C)c2)n1)c1ccccc1	7
COc1ccc(CN/C(=N\O)c2cccnc2Oc2ccccc2OC)cc1	13
Cc1cccc(-c2nc(CN(Cc3ccccn3)Cc3ccccn3)co2)c1	63
Cc1cc(C)cc(Oc2ccc(/C(=N/O)NC3CCCC3)cn2)c1	98
COc1cc(-c2nc(CNC(C)c3ccccc3)co2)cc(OC)c1OC (stereo not given)	0
COc1cc(-c2nc(Cn3ccnc3C)co2)cc(OC)c1OC	-1
COc1ccc(Oc2ncccc2/C(=N/O)NC2CCC2)cc1	98
O/N=C(\NCc1ccncc1)c1ccnc(Oc2ccc(F)c(F)c2)c1	8

Structure (SMILES)	% inhibition [%]
CSCCN/C(=N\O)c1ccc(Oc2ccc(Cl)cc2)nc1	-6
Cc1ccc2cccc(Oc3cc(/C(=N/O)NCc4cccs4)ccn3)c2n1	6
O/N=C(\NC1CC1)c1ccc(Oc2ccc3oc4ccccc4c3c2)nc1	82
CN(Cc1coc(-c2ccc(F)cc2)n1)C(c1ccccc1)c1ccccc1	-2
CCC(CC)N/C(=N\O)c1ccc(Oc2ccc(Cl)cc2)nc1	96
COc1ccc(Oc2ncccc2/C(=N/O)NCCSC)cc1	10
CC(C)(C)COc1ncccc1/C(=N/O)N1CCCCCC1	8
Cc1ccc2cccc(Oc3cc(/C(=N/O)NC4CCC(C)CC4)ccn3)c2n1 (stereo not given)	94
COc1cc(CNCc2coc(-c3ccc(C)cc3)n2)cc(OC)c1OC	9
c1csc(-c2nc(CN3CCCCCCC3)co2)c1	3
Cc1cc(C)cc(Oc2nc(C)ccc2/C(=N/O)NCC2CCCCC2)c1	14
O/N=C(\NC1CCCC1)c1cccnc1Oc1ccccc1F	96
Cc1ccc(/C(=N/O)N2c3ccccc3CCC2C)c(Oc2ccc3oc4ccccc4c3c2)n1 (stereo not given)	-9
COCC(C)N/C(=N\O)c1ccnc(Oc2ccc(SC)cc2)c1 (stereo not given)	86
COc1cccc(-c2nc(CN3CCOCC3)co2)c1	35
Oc1ccc(-c2nc(CN3CCN(Cc4ccccc4)CC3)co2)cc1	18
CCOc1ccc(Oc2cc(/C(=N/O)NC3CCC(C)CC3)ccn2)cc1 (stereo not given)	25
COC(=O)c1cn(Cc2coc(-c3ccc(Br)cc3)n2)cn1	16
c1csc(-c2nc(CNC3CCc4ccccc43)co2)c1 (stereo not given)	-11
CCC(C)(C)N/C(=N\O)c1cccnc1Oc1ccc2ccccc2c1	99
COc1ccccc1CN/C(=N\O)c1ccc(C)nc1OCc1cccc(F)c1	-8
Cc1ccc(Oc2nc(C)ccc2/C(=N/O)N2CCC3CCCCC3C2)c(C)c1 (stereo not given)	10
CCC(CC)NCc1coc(-c2ccccc2Cl)n1	-8
COc1cccc(N2CCN(Cc3coc(-c4ccc(Cl)cc4Cl)n3)CC2)c1	10

Structure (SMILES)	% inhibition [%]
CCCN/C(=N\O)c1cccnc1Oc1ccc(C)c2c1CCC2	42
CC1CCCC(NCc2coc(-c3ccc(O)cc3)n2)C1C (stereo not given)	-13
CC1CC(C)CN(/C(=N\O)c2ccnc(Oc3ccc(F)c(F)c3)c2)C1 (stereo not given)	5
CCN(Cc1ccccc1)Cc1coc(-c2cc(OC)c(OC)c(OC)c2)n1	-20
CCOc1ccc(-c2nc(CN(C)CCc3ccccc3)co2)cc1	10
CCCN/C(=N\O)c1ccc(C)nc1Oc1ccc(SC)c(C)c1	11
Fc1ccc(-c2nc(CNC3CCCCC3)co2)cc1	8
CCOc1ccccc1-c1nc(CN2CCN(C(=O)C3CCCO3)CC2)co1 (stereo not given)	8
Cc1ccc(Oc2ncccc2/C(=N/O)NCC(C)C)c2c1CCC2	100
COc1ccccc1CN/C(=N\O)c1cccnc1Oc1cccc(C)c1C	7
CCN(CC)CCN(CC)Cc1coc(-c2ccccc2C)n1	5
Cc1ccc(/C(N)=N/O)c(Oc2ccc(F)c(Cl)c2)n1	20
COc1ccc(-c2nc(CNC(C)CCCC(C)C)co2)cc1 (stereo not given)	-10
CC(C)c1ccc(Oc2ncccc2/C(=N/O)N(C)Cc2ccco2)cc1	75
Cc1ccc(/C(=N/O)NC2CCC(C)CC2)c(Oc2ccc3oc4ccccc4c3c2)n1 (stereo not given)	3
Cc1ccc(/C(=N/O)N(C)c2ccccc2)c(OCc2ccccc2F)n1	-4
Cc1ccc(/C(=N/O)n2ccnc2C)c(OCC(F)(F)F)n1	21
O/N=C(\NCc1ccccc1)c1cccnc1Oc1c(F)c(F)cc(F)c1F	10
Cc1cc(NCc2coc(-c3ccc(Cl)cc3Cl)n2)n(-c2ccccc2)n1	-4
CSCCN/C(=N\O)c1cccnc1Oc1c(F)cccc1F	78
CC(C)(C)COc1ncccc1/C(=N/O)n1ccnc1	30
Cc1cccc(Oc2ncccc2/C(=N/O)N2CC(C)CC(C)C2)c1C (stereo not given)	1
